The values that follow come from PubChem BioAssay (EPA / NIEHS).

By AC50 is commonly meant the concentration at which the activity in the assay is half-maximal.

The nature of test [1]: CEETOX_H295R_MTT_cell_viability: Viability Assessment in the CeeTox HT-H295R MTT Assay (AID 2283718; active means hit-call score of the fitted dose curve at least 0.9, where 1 is the maximum; inactive means score below 0.9). The method, boiled down:
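H295R cells prestimulated 48 h with 10 uM forskolin, then exposed 48 h to test chemical (0.1% DMSO final). Viability by MTT (0.5 mg/ml, 4 h, 37 C), absorbance 570/650 nm; percent change versus DMSO, bidirectional fit.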

A short description of test [2]: Tanguay_ZF_120hpf_ActivityScore_legacy: (Legacy) Oregon State University Tanguay Lab 120 Hour Post-fertilization zebrafish Assay Score for Activity (AID 2283742). The method, boiled down: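 In this whole-embryo screen, dechorionated zebrafish were exposed from 6 hpf until 120 hpf at 28C under a 0.64% DMSO vehicle. Developmental malformations and death were recorded by brightfield microscopy as binary endpoints.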

Test [3] addresses Luciferin 4-monooxygenase (Photinus pyralis) (UniProt P08659). Briefly: CCTE_Simmons_QuantiLum_inhib_2: CCTE's Firefly Luciferase Inhibition Assay, Simmons Lab (AID 2283767). The method, boiled down:
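Eight test concentrations, 5 nM up to 87.5 uM final, preincubated 30min at 37C in the dark with purified luciferase (0.5% DMSO final). Detection reagent (150uM D-luciferin, 147uM dATP, 75uM CoA, pH 7.8) injected per well before kinetic luminescence read; three replicates.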

For test [4], the system named is Thyroperoxidase (TPO), gene 445522. Kind of test: CCTE_Simmons_GUA_TPO: CCTE's Guaiacol Assay for Thyroperoxidase (TPO) Inhibition, Simmons Lab (AID 2283750). The method, boiled down:
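Porcine thyroid microsomes (25 ug) in 200mM potassium phosphate, preincubated 30 s at 37C with compound (8 concentrations, 5 nM–87.5 uM) and 35mM guaiacol; 1mM H2O2 starts reaction. Absorbance change at 450nm over first 80 s; loss of signal versus DMSO, three replicates.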

Each structure is given as a SMILES string. Results filed as inconclusive are left out. The source made the active and inactive calls. How the source made its calls, unless noted: active means hit-call score of the fitted dose curve at least 0.9, where 1 is the maximum; inconclusive means response in the unintended direction; inactive means score below 0.9.

Luciferin 4-monooxygenase (Photinus pyralis), sequence (P08659 whole entry, looked up): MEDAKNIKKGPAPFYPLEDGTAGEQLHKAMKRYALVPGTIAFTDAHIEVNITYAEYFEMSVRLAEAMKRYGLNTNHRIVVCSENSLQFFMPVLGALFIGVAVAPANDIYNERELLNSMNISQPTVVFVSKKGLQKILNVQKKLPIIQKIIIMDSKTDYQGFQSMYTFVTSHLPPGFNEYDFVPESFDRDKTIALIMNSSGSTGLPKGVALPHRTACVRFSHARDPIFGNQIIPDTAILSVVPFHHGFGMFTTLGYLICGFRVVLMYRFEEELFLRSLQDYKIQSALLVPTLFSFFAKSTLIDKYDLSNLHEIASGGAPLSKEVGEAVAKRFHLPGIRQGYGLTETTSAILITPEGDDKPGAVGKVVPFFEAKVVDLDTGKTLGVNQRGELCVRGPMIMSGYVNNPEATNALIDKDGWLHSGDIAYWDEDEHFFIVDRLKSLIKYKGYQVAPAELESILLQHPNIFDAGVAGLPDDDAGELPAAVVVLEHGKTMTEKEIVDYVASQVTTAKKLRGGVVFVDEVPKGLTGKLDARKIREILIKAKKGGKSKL

As for `CC(C)(O)c1cnn2c(-c3ccc(F)c(-c4c(F)cccc4C#N)c3)cnc2n1`, the molecule was classed as inactive in test [1] and in test [2].
Turning to `CC(C)N(Cc1ccccc1)C(=O)C(C)(C)C`, the molecule was classed as inactive in test [1] and in test [2].
For the molecule `Clc1ccccc1Cl`, the call in test [2] was inactive.
In the case of `N#CC(Br)(Br)C(N)=O`, the result in test [2] and in test [3] was inactive.
As for `CCCSC(=O)N(CCC)CCC`, the molecule was classed as inactive in test [2].
Same read-out and setting: the result for `ClCCOCCCl` reads “inactive”.
For `CN(C)c1ccccc1`, the molecule was classed as inactive in test [2] and in test [3]. Moreover, the AC50 in test [4] is 23.7 µM (active).
For `C=CCc1ccc2c(c1)OCO2`, the molecule was called inactive in test [1], in test [2] and in test [3].
Take `Nc1ccc([N+](=O)[O-])cc1`: the result in test [2] was inactive.
